In the library only some 6.5% were active in any assay of this set; here they are far more common.
LASV entry inh – inhibitors of Lassa virus binding or cell entry | Lassa virus pseudotype entry inhibition, cell reporter | 1.2% of 300,000 active | AID 540256 | Potency, µM (highest dose often 37.9 µM), without a hit: top-dose activity change, negative = inhibition, actives largely listed as inhibitors; calls by dose curve; tested in HEK293 cells; further: potency means the concentration at half of the fitted maximal effect; nearly all actives have a fitted effect of over 50% in size
MARV entry inh – blocks Marburg virus binding to or entry into cells. Marburg virus pseudotyped entry inhibition, cell reporter. AID 540276. 1.8% of 300,000 active. Potency, µM (doses to about 37.8 µM), for the others: at the top dose activity change, negative = inhibition, most hits filed as inhibitors; calls by dose curve; tested in HEK293 cells; further: potency means the concentration at half of the fitted maximal effect
FMDV antiviral – blocks foot and mouth disease virus; Potency, µM (series often up to 57.9 µM), for the others: at the highest dose activity change, negative = inhibition, hits mostly inhibitors; FMDV antiviral cell-based qHTS; 1.2% of 410,000 active; calls by dose curve; tested in HEK293T cells; further: read-out not given here; potency means the concentration at half of the fitted maximal effect; nearly all actives have a fitted effect of over 45% in size
HCMV antiviral – human cytomegalovirus inhibition | 4.5% of 410,000 active | activity change, negative = inhibition, % at 57.5 µM | HFF cells, HCMV-luciferase reporter, 72 h; active compounds read low; in the data active means activity change below about -60%; inconclusive means no clear call, values can overlap the other calls; inactive means above about -39%
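Two compound doses tested in HFFs infected with HCMV-luciferase, MOI 1 PFU/cell, 72 h at 37C. Lysate luminescence read with OneGlo; data normalized against buffer-only and 10uM Salinomycin inhibitor controls.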
Vaccinia Venus – inhibitors of vaccinia virus (Venus reporter) | Vaccinia virus Venus reporter expression, fluorescence | Potency, µM (highest dose often 36.5 µM), without a hit: at the top dose activity change, negative = inhibition, usual class: inhibitors | 0.46% of 330,000 active; calls by dose curve; tested in A549 cells; further: potency means the concentration at half of the fitted maximal effect; nearly all actives have a fitted effect of over 30% in size
VACV mCherry inh – inhibitors of vaccinia virus infection (mCherry reporter signal) | Vaccinia virus mCherry reporter infection, fluorescence | Potency, µM (titrated, usually from 36.5 µM), for the others: at the highest dose activity change, negative = inhibition, most hits filed as inhibitors | 0.63% of 310,000 active | AID 720579; calls by dose curve; tested in A549 cells; further: potency means the concentration at half of the fitted maximal effect; nearly all actives have a fitted effect of over 35% in size
* marks the source's active call; other numbers are inactive results; i = inactive; ? = inconclusive; / = no result shown; [ ] = another dose, or the depositor's remark. On the % scale 0 is the no-effect control and ±100 the full control effect.

SMILES	LASV entry inh	MARV entry inh	FMDV antiviral	HCMV antiviral	Vaccinia Venus	VACV mCherry inh
Cc1ccccc1N1CC(C(=O)O)CC1=O (centres undefined)	-17%	1%	24%	-85*	-5%	-20%
c1ccc2c(c1)Nc1ccncc1S2	6%	20%	-15%	-71*	-27%	?
Cc1ccc(-n2cc(CN3CCC(O)(c4ccccn4)CC3)c(-c3ccc(F)cc3)n2)cc1	?	4µM*	-29%	?	?	?
COc1ccc(-n2c(C)cc(C(=O)COC(=O)c3ccc(O)cc3O)c2C)cc1	/	/	-24%	-81*	/	/
O=C(OCC(=O)N1CCCCC1)c1cc(NS(=O)(=O)c2ccc(Cl)c([N+](=O)[O-])c2)ccc1O	5%	21%	-6%	-34	-9%	-19%
CCOc1ccc(CCNC(=O)c2cc3c(-c4ccccc4F)nn(C)c3s2)cc1OCC	?	?	?	-65*	?	?
CCOc1ccc(Cl)cc1S(=O)(=O)N1CCC(C(=O)NCc2ccccn2)CC1	/	6%[46.1 µM]	6%	26	-3%	-2%
COc1ccc(C(=O)NC(=S)NNC(=O)COc2ccccc2)cc1	18%	?	28µM*	-22	-15%	?
CCCN(CC(=O)Nc1ccc(F)c(F)c1F)CC(=O)Nc1c(C)n(C)n(-c2ccccc2)c1=O	4%	21%	?	-69*	-11%	-13%
CSc1cccc(NC(=O)c2ccc(CN3CCc4ccccc4C3)cc2)c1	?	?	?	-61*	?	-19%
CCCn1c(NC(=O)c2ccc(Cl)c(S(=O)(=O)N3CCCC3)c2)nc2ccccc21	?	?	?	-63*	25µM*	11µM*
CC1CC(C)(C)Nc2ccc(N=O)cc21 (centres undefined)	/	/	?	-60*	0%	?
COc1ccc(NC(=S)NCCc2c(C)[nH]c3ccc(OC)cc23)cc1	?	0%[46.1 µM]	11%	-69*	-13%	-22%
CC(CNC(=O)c1cc(COc2ccc3ncccc3c2)on1)c1ccccc1 (centres undefined)	?	?	?	-76*	-24%	-7%
COCC(=O)Oc1c(Sc2ccccc2[N+](=O)[O-])c(C)nn1C(C)(C)C	16%	4%[46.1 µM]	-10%	-101*	-6%	i
C[n+]1c2n(c3ccccc31)N=C(c1ccc(-c3ccccc3)cc1)CS2	/	/	?	-99*	?	-24%
CCOc1ccc(-c2nonc2NC(=O)c2oc3cc(Br)ccc3c2C)cc1	0%[46.1 µM]	-6%[46.1 µM]	-26%	?	?	?
Cc1cc(C)c2oc(-c3cccc(NC(=O)c4ccc(-c5cccc([N+](=O)[O-])c5)o4)c3)nc2c1	-9%[46.1 µM]	-21%[46.1 µM]	2%	-4	2%	4%
CCn1c(O)c(N=Nc2ccc3ccccc3n2)c2ccccc21	/	/	32%	0	/	/
CCC1=[N+](CC(=O)c2ccc(C)cc2)CCn2c(C)ccc21	0%	-2%	-23%	-63*	-23%	?
O=C(O)c1ccc(N2C(=O)CC(N3CCC(c4nc5ccccc5[nH]4)CC3)C2=O)cc1 (centres undefined)	1%	3%[46.1 µM]	-10%	19	-4%	-2%
CNC(=O)CN1C(=O)COc2ccc(S(=O)(=O)N3CCCCCC3)cc21	-2%[46.1 µM]	?	-2%	-39	-9%	-19%
O=C(COc1ccccc1)NC(=S)Nc1cccc(NC(=O)c2ccccc2Cl)c1	14%	14%	17%	-64*	-26%	-12%
Cn1c(SCC(=O)N2CCN(S(=O)(=O)c3ccc(Cl)cc3)CC2)nc2ccccc21	?	-18%	?	66	/	/
COc1ccc(C2NCCc3c2[nH]c2ccccc32)cc1CN1CCc2cc(OC)c(OC)cc2C1C (centres undefined)	/	/	-15%	/	-12%	?
SMILES	LASV entry inh	MARV entry inh	FMDV antiviral	HCMV antiviral	Vaccinia Venus	VACV mCherry inh
CCCCCC(=O)N1C[C@@H](O)[C@H](n2cc(-c3ccc(F)cc3)nn2)C[C@H]1c1ccc(OC)cc1	11%[46.1 µM]	/	/	/	/	/
O=C(Nc1nnc([C@@H]2C[C@H](O)[C@@H](CO)O2)s1)Nc1ccccc1C(F)(F)F	/	/	-2%	41	2%	-5%
COc1ccc(NC(=O)/C(C#N)=C/c2c(C)nn(-c3ccc(F)cc3)c2Cl)cc1Cl	-7%	5%	?	-21	-7%	-11%
COC(=O)C1=CN(CC2CCCO2)C=C(C(=O)OC)C1c1ccccc1C(F)(F)F (centres undefined)	-14%	7%[46.1 µM]	-21%	-21	-8%	i
C(=C\c1ccnc2ccccc12)/c1cccnc1	/	/	/	/	-25%	-4%
CCCCCn1c(=O)c2c(nc3n2CCN3c2ccc(Br)cc2)n(C)c1=O	1%[46.1 µM]	/	-17%	?	-14%	-19%

Screens deposited in PubChem by National Center for Advancing Translational Sciences (NCATS).
